Sampled rows, rich in hits. Any-hit rate of the full collection: about 5.4%.
Marburg entry inh: inhibitors of Marburg virus binding or cell entry | Marburg virus pseudotyped entry inhibition, cell reporter | Potency, µM (top dose mostly 37.8 µM), for the others: top-dose activity change, negative = inhibition, hits mostly inhibitors | actives 1.8% (n = 300,000); calls by dose curve; tested in HEK293 cells
LASV entry inh: Lassa virus entry inhibition; Potency, µM (series often up to 37.9 µM), for the others: at the top dose activity change, negative = inhibition, hits mostly inhibitors; actives 1.2% (n = 300,000); Lassa virus pseudotype entry inhibition, cell reporter; AID 540256; calls by dose curve; tested in HEK293 cells; note: nearly all actives have a fitted effect of over 50% in size
VACV mCherry inh: vaccinia inhibition (mCherry reporter). Vaccinia virus mCherry reporter infection, fluorescence. Potency, µM (highest dose often 36.5 µM), inactives show at the highest dose activity change, negative = inhibition, actives largely listed as inhibitors. actives 0.63% (n = 310,000). AID 720579; calls by dose curve; tested in A549 cells; note: nearly all actives have a fitted effect of over 35% in size
FMDV inh: foot and mouth disease virus antiviral activity | FMDV antiviral cell-based qHTS | actives 1.2% (n = 410,000) | AID 1159524 | Potency, µM (titrated, usually from 57.9 µM), for the others: at the top dose activity change, negative = inhibition, most hits filed as inhibitors; calls by dose curve; tested in HEK293T cells; note: read-out not given here; nearly all actives have a fitted effect of over 45% in size
Sm TGR inh: inhibitors of Schistosoma mansoni thioredoxin glutathione reductase. Q962Y6. purified TGR, DTNB reduction, TNB absorbance 405 nm. Potency, µM (series often up to 114 µM), without a hit: at the top dose activity change, negative = inhibition, most hits filed as inhibitors. actives 3% (n = 360,000). AID 485364; active = well fitted inhibition curve with a large enough effect; inconclusive = small, poorly fitted or top-dose-only effect; inactive = no such curve, though single readings can be large or run the other way; note: nearly all actives have a fitted effect of over 60% in size
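First, TGR (20 nM dispensed) and NADPH were mixed with compound. Second, a 15 min room-temperature incubation followed. Third, further NADPH and then DTNB were added to start the reaction. Finally, TNB absorbance was monitored kinetically.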
VACV Venus inh: inhibitors of vaccinia virus (Venus reporter) | Vaccinia virus Venus reporter expression, fluorescence | Potency, µM (series often up to 36.5 µM), inactives show top-dose activity change, negative = inhibition, actives largely listed as inhibitors | actives 0.46% (n = 330,000); calls by dose curve; tested in A549 cells; note: nearly all actives have a fitted effect of over 30% in size
* = called active by the depositor; i = inactive; ? = inconclusive; . = no result shown; ! = not active in a repeat; [ ] = dose if it differs, or a comment. % is set by controls: 0 for no effect and ±100 for the full control effect; potency is the fitted concentration of half-maximal effect.

SMILES	Marburg entry inh	LASV entry inh	VACV mCherry inh	FMDV inh	Sm TGR inh	VACV Venus inh
CN(C)CCCN(C(=O)c1ccc(C(=O)c2ccccc2)cc1)c1nc2c(F)cccc2s1	?	?	-21%	?	-5%	-18%
COc1ccc(CNC(=O)CCC2N=C3c4ccccc4N=C(SCc4ccccc4F)N3C2=O)cc1 (centres undefined)	.	0%[46.1 µM]	-18%	6%	-6%	-15%
O=C(/C=C/c1cccc2ccccc12)c1ccncc1	?	?	?	14µM*	-31%	?
CCN1C(=O)/C(=C/c2nc3ccccc3c(=O)[nH]2)c2ccccc21	?	3%	i	17%	-16%	1%
O=C(CSc1nc2c(c(=O)[nH]1)CCCC2)Nc1ccccc1C(F)(F)F	3%[46.1 µM]	1%[46.1 µM]	5%	-4%	-2%	10%
CCS(=O)(=O)c1ncc(Cl)c(C(=O)Nc2ccccc2OC)n1	-16%[46.1 µM]	?	i	3.5µM*	0%	-4%
CN(Cc1ccccc1)S(=O)(=O)c1ccc2c(c1)n(C)c(=O)c(=O)n2C	.	.	.	-7%	9%	.
COc1ccc(C(C)=O)cc1COC(=O)c1ccc2c(c1)OCO2	?	-3%	-1%	-9%	?	?
CCc1cc(C(=O)N2CCCC(C(=O)c3cccc(OC(C)C)c3)C2)n(C)n1 (centres undefined)	0%[46.1 µM]	-1%[46.1 µM]	-18%	-27%	-31%	-7%
COc1ccccc1N1CCN(C(=O)c2nn(C)c3c2CS(=O)(=O)c2ccccc2-3)CC1	.	1%[46.1 µM]	-13%	-15%	8.9µM*!	-12%
CN(C)c1nc(N)nc(CSc2nc3cc(Cl)ccc3o2)n1	?	?	-7%	40%	-1%	-3%
COc1ccccc1OCCOCCN1CCCC1	.	.	.	-4%	-1%	.
Cc1ccc(C(=O)N/C(=C/c2ccc(-c3ccc([N+](=O)[O-])cc3)o2)C(=O)NCCCN(C)C)cc1	4µM*	?	?	-19%	.	11µM*
CCOc1ccc(N(C)S(=O)(=O)c2ccc(C)c(C(=O)OCC(=O)c3c[nH]c4ccccc34)c2)cc1	1.4µM*	7%	i	-12%	.	-19%
CCc1nc2ccc(C(=O)NCc3ccco3)cc2nc1CC	-26%[46.1 µM]	-8%	-33%	2%	28µM*	-16%
CCOC(=O)c1cnc2c(C(F)(F)F)cccc2c1Nc1cccc(C(=O)OC)c1	6%[46.1 µM]	23%[46.1 µM]	-11%	-27%	2%	2%
CCCNC(=O)CS(=O)(=O)Cc1nc(-c2cccc(OC)c2)oc1C	.	.	i	-19%	22µM*	-18%
Cc1c(N2C(=O)/C(=C/c3ccccc3)SC2=S)c(=O)n(-c2ccccc2)n1C	-1%	-18%	?	-30%	6%	-27%
Cc1ccc(NS(=O)(=O)c2cc3c4c(cccc4c2)C(=O)NC3=O)cc1C	?	?	13µM*	0%	-18%	10µM*
CC(C)N1C(=O)S/C(=C\c2ccc(-c3ccc(Cl)c(C(=O)O)c3)o2)C1=O	.	.	.	-17%	-35%	.
C[C@H](NC(=O)c1ncn2c1c(=O)[nH]c1ccccc12)c1ccccc1	.	.	-20%	-1%	.	-6%
O=C(Nc1nnc(Cc2ccccc2)s1)C1CCN(C(=O)c2cccs2)CC1	.	.	-14%	.	.	-21%
Fc1cccc(Cl)c1C1Nc2cccc3cccc(c23)N1	.	.	.	-14%	?	.
COc1cccc(-c2nc(CS(=O)(=O)CC(=O)Nc3ccccc3C)c(C)o2)c1	?	-4%[46.1 µM]	-15%	-14%	-31%	-21%
CCOC(=O)N1CCC(NC(=O)CSCc2nc(-c3sccc3C)oc2C)CC1	.	.	-17%	?	40µM*	?
SMILES	Marburg entry inh	LASV entry inh	VACV mCherry inh	FMDV inh	Sm TGR inh	VACV Venus inh
Cc1c(C(=O)N2CCOCC2)oc2c1-c1nn(CC(=O)NCc3cccc(Cl)c3)cc1CC2	.	-30%[46.1 µM]	-20%	?	-4%	-16%
CC(=O)C1=C(O)C(=O)N(CCCN2CCOCC2)C1c1ccccc1[N+](=O)[O-] (centres undefined)	?	15%	-1%	53%	45µM*	-1%
CC(=O)OC[C@H]1O[C@H](CC=NO[C@H](C)c2cn([C@H](CO)Cc3ccccc3)nn2)C=C[C@@H]1OC(C)=O	13%[14.2 µM]	-21%[14.3 µM]	.	.	.	.
Cc1ccc(C(=O)O)cc1NC(=S)NC(=O)c1ccc([N+](=O)[O-])c(C)c1	.	.	.	-5%	20µM*	.
NS(=O)(=O)c1cccc(NC(=O)CCCNC(=O)c2ccc(Cl)cc2)c1	19%[46.1 µM]	17%[46.1 µM]	-8%	19%	1%	-10%
COc1ccccc1N1C(=O)C2C(c3ccccc3F)NN(C(=O)c3ccc(C)cc3)C2C1=O (centres undefined)	13%	5%	.	18%	18µM*	.
O=C(NC(=S)NC(c1ccccc1)c1ccncc1)c1ccccc1 (centres undefined)	6.5µM*	?	-2%	?	-34%	-15%
O=C(/C=C\Nc1ccccn1)c1ccc(Cl)cc1	6.5µM*	?	-14%	.	5%	-13%
CC(=O)Oc1ccc(/C=C/c2nc3ccccc3c(=O)o2)cc1	?	?	-8%	-12%	-26%	-20%
Cc1ccccc1OCCN1C(=O)C(=O)c2cccc(C)c21	?	4%	i	-2%	-5%	-10%
Cc1ccc(O[C@@H]2[C@H](O)CO[C@@H]2/C=C/C#Cc2ccc(C(C)(C)C)cc2)cc1	-35%[14.2 µM]	.	.	.	.	.
C[n+]1cccc2cccc([O-])c21	.	.	.	-3%	50µM*	.
CCN1C(=O)/C(=C2\C=Cc3cc(C)ccc3N2CC)OC1=S	0%	0%	.	0%	-18%	-2%
O=C(OCCc1cc2ccccc2c(=O)o1)c1ccccc1C(F)(F)F	.	.	i	-27%	-19%	-21%
CCCOc1c(OC)cccc1C1CC(=O)Nc2cc3c(cc21)OCO3 (centres undefined)	?	7.1µM*	.	?	0%	?
COCCCNC(=O)CCn1c(=O)c2ccccc2n(CC(=O)Nc2cc(Cl)ccc2OC)c1=O	2%[46.1 µM]	-1%[46.1 µM]	-7%	8%	-2%	3%
COc1ccc(O)c(/C=N/Nc2nc(C)cc(-c3ccccc3)n2)c1	?	2%	-14%[7.34 µM]	-19%	.	-12%[7.34 µM]
CC(=O)N1c2nc(-c3ccco3)nn2C2(CCCCC2)[C@@H]2CCCC[C@@H]21	-13%[46.1 µM]	?	-1%	-22%	?	3%
O=C(/C=C/c1ccco1)NC(=S)Nc1ccc(Cl)cn1	3%	3%	-4%	7%	35µM*	25%
CCCS(=O)(=O)c1ncc(Cl)c(C(=O)Nc2ccc(S(=O)(=O)Nc3ncccn3)cc2)n1	.	.	.	-10%	13µM*	.
O=C(Nc1ccc(Cl)cc1Cl)[C@@H]1CC=C[C@@H]2CCN(C3CC3)C(=O)[C@@H]21	.	.	-16%	.	.	-6%
CC=CCCN1C=C(C(=O)OCC)C(c2ccccc2)NC1=O (centres undefined)	41%[14.2 µM]	.	.	.	.	.
Cc1ccc(CNS(=O)(=O)c2ccc(CN3C(=O)c4cccnc4C3=O)cc2)o1	2%[46.1 µM]	?	i	-9%	20µM*	-18%

High-throughput results (PubChem BioAssay)
